# Out of some 4,800 compounds screened, about 410 (8.5%) showed an effect of 50% or more. What follows is part of a selection rich in strong results, with near analogues and random picks from the rest.
# System: Plasmodium falciparum
# Assay: Confirmatory screen in NF54 pLDH assay, in single point, at 2uM, 72h
# Format: functional, Erythrocyte
# Conditions: timepoint 72 hour
row,Compound,% Inhibition [%]
1,CC(=O)c1cc(-c2cc(O)cc(CC[C@H]3CCCCN3)c2)ccc1O,85
2,COc1cc(C)c2[nH]c3c(c(=O)c2c1)CN(CC(=O)Nc1ccc(F)c(C)c1)CC3,17
3,Nc1c(-c2nc3ccccc3[nH]2)c2nc3ccccc3nc2n1Cc1ccccc1F,62
4,COc1ccc(CC(=O)N2CCN(c3cnn4cnnc4c3)CC2)cc1,6
5,O=C(NC1CCCC1)c1cnn2c3c(cnc12)CCCCCC3,11
6,Cc1ccc(C2c3ccsc3CCN2CCC(=O)N2CCN(C(=O)Cc3cccs3)C(C)C2)cc1 (configuration not stated),26
7,Cc1ccc(-c2ccnc3c(C(=O)NC4CC4)cnn23)cc1C,4
8,Cc1ccc(S(=O)(=O)Cc2nc(-c3ccc(C(=O)Nc4c(C)cccc4C)cc3)oc2C)cc1,13
9,COc1ccc(CN(Cc2ccncc2)CC2CCN(C3CCN(C)CC3)CC2)c(F)c1,93
10,COc1cc(C(=O)NC2CCCCC2)cc2occc12,0
11,Cc1c(C(=O)N2CC[C@H](CC(C)(C)C)C2(C)C)nnn1-c1cnn(C)c1,-9
12,Cc1cccc(N2C(=O)C3CC3C2=O)c1 (configuration not stated),8
13,O=C(c1ccccc1)c1ccc(O)c(CN2CCCN(c3ccc(C(F)(F)F)cn3)CC2)c1O,80
14,CCn1cc(C(=O)O)c(=O)c2cc(F)c(N3CCN(S(=O)(=O)c4ccccc4)CC3)cc21,-6
15,CC1CCN(C[C@H](O)C(F)(F)F)CC1,5
16,CC(C)c1cc(=O)[nH]c(-n2nc(C3CC3)cc2NC(=O)COc2ccc3ccccc3c2)n1,65
17,Cc1ccn(-c2ccc(C(=O)NC3CCCC3)cn2)n1,-9
18,COc1ccc(-c2cc3nn(CC(=O)NCCC(C)C)c(=O)n3c(C)n2)cc1,1
19,Cc1ccc(C(=O)C[n+]2cc(-c3ccc(Br)cc3)n(C)c2N)cc1,-16
20,Cc1nc(-c2ccc(N3CCC(NCCCn4ccnc4)CC3)cc2)cs1,23
21,CCOC(=O)c1oc(NC(=O)OC(C)(C)C)nc1C(F)(F)F,5
22,CCc1ccccc1Nc1nc(C)c(C(=O)NCc2cccnc2)s1,-22
23,O=C(CCS(=O)(=O)c1ccc2ccccc2c1)Nc1ncn(Cc2c(F)cccc2Cl)n1,4
24,CC[n+]1ccc(-c2ncc(-c3ccc(C(C)(C)C)cc3)o2)cc1,55
25,O=C([C@H]1CCCN(C(=O)N2CCc3sccc3C2)C1)N1CCc2[nH]ncc2C1,-7
26,COc1ccc(-c2cc3n(n2)C[C@@](C)(C(=O)NCc2ccccc2)N(Cc2ccc4c(c2)OCO4)C3=O)cc1,39

row,Compound,% Inhibition [%]
1,O=C1NS(=O)(=O)c2cc(N3CCN(Cc4ccccc4)CC3)ccc21,8
2,COc1ccc(-c2c[n+](-c3ccc(Cl)cc3)c3n2CCCCC3)cc1,57
3,CCCNC(=O)C[C@H](C)CC(=O)NCCc1ccc(OC)c(OC)c1,14
4,CCCCn1c(N)c(N(Cc2ccccc2OC)C(=O)c2ccoc2C)c(=O)[nH]c1=O,-22
5,CCCNC(=O)CS(=O)(=O)Cc1cccc(Br)c1C,-14
6,CCN1C(=O)[C@]2(NC3(CCCCC3)C(=O)N2CC)c2ccccc21,-11
7,CCOc1ccc(C2c3[nH]c4ccccc4c3C[C@H]3C(=O)N(C4CCN(Cc5ccccc5)CC4)CC(=O)N23)cc1OC (some centres not stated),79
8,CCn1ncc(-c2cc(C(F)(F)F)c3c(C(C)C)nn(-c4ccc(F)cc4)c3n2)c1C,-1
9,O=C(NC[C@H]1CCCO1)c1cc(C(=O)C2CC2)c[nH]1,-8
10,CCN(CC)c1ccc(NS(=O)(=O)c2cc(S(=O)(=O)c3ccc(Cl)c(S(=O)(=O)Nc4ccc(N(CC)CC)cc4)c3)ccc2Cl)cc1,5
11,O=S(=O)(C1CC1)N1CC[C@H](CO)C1,0
12,COc1cccc(CNCCCN2CCOCC2)c1OCc1ccc(F)cc1Cl,1
13,OC(CC(Nc1ccc(Cl)cc1)c1ccccc1)c1ccccc1 (configuration not stated),-7
14,COC(=O)c1c(NC(C)=O)c2cc(NC3CCOCC3)cnc2n1CCc1ccc(OC)cc1,61
15,CC[C@@H](CO)NCc1cccc(OC)c1OCC(=O)NC(C)(C)C,-12
16,O=C(NCCc1cccnc1)OCC(F)(F)F,-19
17,COc1ccc(Cl)cc1C(=O)N(C1CCOCC1)[C@H]1CCCN(S(C)(=O)=O)C1,-12
18,CCN(C(C)=O)c1nc(CN2C(=O)N[C@](C)(c3ccc(F)cc3Br)C2=O)cs1,9
19,COc1ccc(NC(=O)C2=NN(CC(=O)Nc3cccc(OC)c3)C(=O)CC2)cc1,-4
20,O=C(c1cnc2ccccc2n1)N1CCCC1,-1
21,Cc1nn(Cc2ccccc2)c(=O)n1-c1ccc(OCc2ccccc2)cc1,-14
22,Clc1cc(CNCCc2ccccc2)ccc1OCc1ccccc1,3
23,CC(C)n1ccc(CN2CCC[C@H](c3cc(C(F)(F)F)[nH]n3)C2)n1,1
24,O=C(Nc1[nH]c(=O)ncc1F)c1coc(-c2ccccc2)n1,71
25,CC1=CC(=[N+](CCO)CCO)C=C/C1=C(\c1ccc(N(CCO)CCO)cc1C)c1ccccc1Cl,87
26,CC1COCCC1NCc1ncn(Cc2cccc(F)c2)n1 (configuration not stated),-4

row,Compound,% Inhibition [%]
1,COc1cc([C@H]2CC(=O)Nc3c2cnn3C)ccc1OCc1ccccc1,-8
2,C[C@]1(C(=O)O)Nc2ccccc2-c2nc(=O)c(-c3ccccc3)nn21,9
3,Cc1cc(-c2ccccc2)nc2sc(-c3ccccc3)c([O-])[n+]12,5
4,COc1cc2c(cc1CNc1nc(N)nc3c1CCNCC3)CCC2,11
5,Cn1c(CN2CCOC[C@@]23CCOC3)nnc1C1CC1,13
6,N#Cc1c(NC(=O)CN2CCC[C@@H]2CO)sc2c1CCCCC2,0
7,COc1ccc(Nc2nc(C(=O)Nc3ncc(C)s3)cs2)cc1OC,13
8,O=S(=O)(Nc1nncs1)c1cccs1,-10
9,COc1ccc2c(c1)CCN2S(=O)(=O)c1ccc2c(c1)OCCO2,-4
10,Cc1ccc(CC[C@H]2Nc3ccccc3C(c3ccccc3)(c3ccccc3)O2)o1,66
11,O=C(C1CC1c1ccccc1)N(c1ccc(F)cn1)C1CCOCC1 (configuration not stated),7
12,Cc1ocnc1C(=O)N[C@H]1CCN(c2ccc(Cl)c(F)c2)C1=O,7
13,CC1CCN(C(=O)NCC2CCC(F)(F)CC2)CC1n1ccnc1 (configuration not stated),12
14,COc1cc2c(cc1-c1cccnc1)CCC(=O)N2C,-22
15,Cc1ccc(C(=O)NCCn2cnc3ccccc3c2=O)cn1,-7
16,CCOc1ccc(Nc2c3ccccc3nc3ccccc23)cc1,96
17,Cc1ccc(F)cc1S(=O)(=O)N1CC[C@]2(CCN(c3cccnc3)C2)C1,-20
18,COc1ccc(-c2nccn3cc(C(=O)NCCc4ccncc4)nc23)cc1,5
19,COc1ccc(C2=NC3=S(N2c2ccccc2)N(C(C)=O)C(C(Cl)(Cl)Cl)N3c2ccccc2)cc1 (configuration not stated),13
20,Cc1noc(C)c1C(=O)NC[C@H](O)Cn1ccccc1=O,6
21,COc1ccc(C(=O)N2CC[C@H](c3nc(C4CCOCC4)no3)C2)cc1OC,11
22,O=C(NCCN1CCCC1)c1cc2n(n1)CCN(Cc1cccc(F)c1)C2=O,-27
23,CN(Cc1ccccc1)C(=O)C[C@H]1CCN(C(=O)NC2CCCC2)C1,2
24,O=S(=O)(NC1CCCCC1)c1ccc(Cl)c(S(=O)(=O)NC2CCCCC2)c1,6
25,c1coc([C@H](CNC2CCCC2)N2CCCC2)c1,-12
26,c1ccc(-c2ccccc2NCn2nnc3ccccc32)cc1,-9

row,Compound,% Inhibition [%]
1,CCn1cc(S(=O)(=O)N2CC(Oc3cccc(-c4nc(C)no4)c3)C2)cn1,7
2,Cc1cc(N2CC(OCc3ccccc3)C2)nc(Nc2cccc(O)c2)n1,96
3,O=c1c2ccccc2nc2cc(-c3ccc(O)cc3)c(-c3ccccc3)nn12,28
4,Cn1nccc1/C=C1\CC2C3CCc4cc(O)ccc4C3CCC2(C)C1O (configuration not stated),47
5,COc1ccc(NC(=O)CN2N=C(C(=O)Nc3ccccc3)CCC2=O)cc1,-2
6,COc1ccc([C@H](C(=O)Nc2ccc(N(C)C)cc2)N(Cc2ccccc2)C(=O)Cc2ccccc2)cc1OC,-14
7,COc1ccc(-c2cc(C(=O)Nc3ncc[nH]3)n[nH]2)cc1OC,22
8,CCOc1c(CNC(C)(C)CC(C)(C)C)cccc1OC,5
9,CC(C)[C@H](NC(=O)c1ccc(Cl)cc1Cl)C(=O)O,-5
10,Cc1cccc(C(=O)Nc2nc3cc4sc(NC(=O)c5cccc(C)c5)nc4cc3s2)c1,-8
11,CCOc1ccc(C(=O)N2CCN(c3nnc4ccccn34)CC2)cc1,8
12,Cc1nnc(-c2ccc3ccn(CC(=O)Nc4ccc(F)c(Cl)c4)c3c2)o1,96
13,CC[C@H]1C[C@@H]1CNC(=O)c1cccc(NC(=O)c2ccco2)c1,-2
14,COc1ccc2c(c1)OC13CCN(C)CC1C2C(C(=O)c1ccccc1OC)C(=O)N3 (configuration not stated),10
15,COc1ccc(-c2nccn3cc(C(=O)NCCN(C)C4CCCCC4)nc23)cc1,5
16,CN(C)c1nc(N)cc(-c2cccc3cccnc23)n1,55
17,Clc1cc(CN2CC[C@@]3(CCCOC3)C2)ccc1OCCN1CCOCC1,11
18,Cc1cccc(Nc2nc(-c3cnc(N4CCN(C)CC4)nc3C)cc(=O)[nH]2)c1,4
19,CC(C)C(=O)N1N=C(C(C)C)C[C@]1(O)C(F)(F)F,13
20,Nc1ccc(Cc2nnc3n2CCC3)cc1,8
21,O=S(=O)(Cc1cc(Cl)cc(Cl)c1)NCCCCn1ccnc1,-11
22,Cc1n[nH]c2ncc(NC(=O)c3ccc(CCC(F)(F)F)cc3)cc12,17
23,CCCN1C(=O)c2ccccc2N2C(=O)CC[C@@]12C(=O)Nc1ccc(OC)cc1,92
24,CCc1nnc2c(S(=O)(=O)Nc3cc(F)cc(F)c3)cccn12,9

# — ChEMBL document CHEMBL4888484, “Replenishing the malaria drug discovery pipeline: Screening and hit evaluation of the MMV Hit Generation Library 1 (HGL1) against asexual blood stage Plasmodium falciparum ,using a nano luciferase reporter read-out” (2022)
